High-throughput results as filed in PubChem BioAssay.
aGlu spleen mod – inhibitors or activators of human alpha-glucosidase in spleen homogenate. P10253. human spleen homogenate, 4-MU-alpha-glucoside fluorescence. Potency, µM (titrated, usually from 79.9 µM), for inactives: at the highest dose activity change, negative = inhibition, hits mostly inhibitors. hit rate 0.006% among 240,000. AID 2112;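 note: potency is the fitted concentration of half-maximal effect; 0% = enzyme with vehicle and -100% = no enzyme basal signal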
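Human spleen homogenate (1 ug) incubated with compounds and 1 mM 4-methylumbelliferyl-alpha-D-glucopyranoside in pH 5.0 citrate/phosphate buffer, 37 C, 40 min. Stopped at pH 10; 4-MU fluorescence (Ex 365/Em 440 nm); AC50 by Hill fit.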
N370S GC – inhibits or activates N370S mutant glucocerebrosidase; P04062; N370S GC spleen homogenate, 4MU-glucoside fluorescence; Potency, µM (top dose mostly 59.4 µM), for the others: at the highest dose activity change, negative = inhibition, most hits filed as inhibitors; hit rate 0.092% among 330,000; AID 2101;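 note: potency is the fitted concentration of half-maximal effect; 0% = full enzyme activity and -100% = no enzyme basal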
aGal spleen mod – inhibits or activates alpha-galactosidase in human spleen homogenate; human spleen homogenate, 4MU-alpha-Gal fluorescence, 40 min; Potency, µM (highest dose often 80 µM), for the others: top-dose activity change, negative = inhibition, most hits filed as inhibitors; hit rate 0.008% among 240,000; AID 2107;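 note: potency is the fitted concentration of half-maximal effect; 0% = enzyme with vehicle and -100% = no enzyme basal signal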
Target sequence (P06280 32-429 limits assumed): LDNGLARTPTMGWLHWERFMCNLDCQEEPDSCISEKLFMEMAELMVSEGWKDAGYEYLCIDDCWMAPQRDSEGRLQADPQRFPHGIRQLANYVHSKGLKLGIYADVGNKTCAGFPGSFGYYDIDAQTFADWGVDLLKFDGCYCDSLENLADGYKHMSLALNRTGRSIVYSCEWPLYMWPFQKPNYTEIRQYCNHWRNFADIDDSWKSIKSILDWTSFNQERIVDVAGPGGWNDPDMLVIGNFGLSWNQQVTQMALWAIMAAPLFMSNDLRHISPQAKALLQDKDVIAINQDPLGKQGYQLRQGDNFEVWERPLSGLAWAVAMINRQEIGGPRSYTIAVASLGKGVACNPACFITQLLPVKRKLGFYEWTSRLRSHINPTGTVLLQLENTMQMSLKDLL
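Human spleen homogenate (1 ug) as enzyme source, 4-methylumbelliferyl-alpha-D-galactopyranoside 1 mM final, citrate/phosphate pH 5.0 with 0.01% Tween-20. Compounds 40 min at 37C, NaOH/glycine stop; fluorescence Ex 365/Em 440, Hill-fit AC50.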
GAA inh – inhibitors of human lysosomal alpha-glucosidase | P10253 | purified human GAA, 4-MU-alpha-glucoside fluorescence | Potency, µM (doses to about 76.9 µM), without a hit: at the top dose activity change, negative = inhibition, actives largely listed as inhibitors | hit rate 0.005% among 200,000 | AID 1466;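 note: potency is the fitted concentration of half-maximal effect; plate controls were uninhibited enzyme wells for no effect and no-enzyme background for full effect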
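Read-out is 4-methylumbelliferone fluorescence (Ex 365/Em 440 nm) after NaOH/glycine stop at pH 10. Enzyme 4 nM, substrate 400 uM, pH 5.0 citrate buffer, 20 min room temperature; AC50 from Hill-equation concentration-response.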
GLA inh pH 4.5 – alpha-galactosidase A (human) inhibition, pH 4.5. P06280. purified enzyme, 4-MU-alpha-Gal fluorescence, pH 4.5. activity change, negative = inhibition, % at 105 µM. 230,000 tested, under 10 active. AID 1467;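 note: 0% = full activity with enzyme and -100% = basal without enzyme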
GAA glycogen mod – alters human alpha-glucosidase cleavage of glycogen; P10253; recombinant GAA, glycogen substrate, Amplex Red glucose oxidase fluorescence; Potency, µM (titrated, usually from 76.4 µM), inactives show top-dose activity change, negative = inhibition, usual class: inhibitors; hit rate 0.38% among 300,000; AID 2100;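 note: potency is the fitted concentration of half-maximal effect; 0% = full enzyme reaction and -100% = no-enzyme basal signal; the screen sought inhibitors and activators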
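Recombinant human alpha-glucosidase (4 nM final) hydrolysed bovine liver glycogen (30 ug) for 40 min at 37 C in pH 5.0 citrate/phosphate with 0.01% Tween-20. Released glucose detected by glucose oxidase/Amplex Red, Ex 573/Em 610 nm. Compounds up to 77 uM; AC50 from Hill fits.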
Numbers without * were called inactive; [ ] = another dose, or the depositor's remark. Rows were chosen to be rich in hits. Some 0.43% of all compounds tested hit in one or more screens of this group. Calls come from the whole dose curve; as a rule, active = well fitted curve in the direction sought with a large enough effect; inconclusive = small, poorly fitted or top-dose-only effect, or another doubt; inactive = no such curve, though single readings can be large; an effect the other way counts as inactive or inconclusive.

How did CC(CCc1ccccc1)NC(=O)CN1CCN(c2ccc(O)cc2)CC1 (centres undefined) do in these assays?
aGlu spleen mod: 0.1%; N370S GC: -3.2%; aGal spleen mod: -5.2%; GAA inh: inconclusive; GLA inh pH 4.5: 0.7; GAA glycogen mod: 4.43µM*

What do the screens show for `CCOC(=O)N1CCN(c2ccc(Cl)cc2)CC1`?
aGlu spleen mod: 1.7%; N370S GC: 1.3%; aGal spleen mod: 5.3%; GAA inh: -0.1%; GLA inh pH 4.5: -7.2; GAA glycogen mod: -2.3%

What do the screens show for `CC(=Nc1ccccc1N)c1c(C)cc(=O)n(O)c1O`?
aGlu spleen mod: 8.2%; N370S GC: -1.7%; aGal spleen mod: 1.3%

How did Clc1ccc(-c2nc3ccccn3c2CN2CCOCC2)cc1 do in these assays?
aGlu spleen mod: -8.3%; N370S GC: -11.4%; aGal spleen mod: -8.5%; GAA inh: inconclusive; GLA inh pH 4.5: -11.3; GAA glycogen mod: -0.1%

How did Cc1cccc2sc(N)nc12 do in these assays?
aGlu spleen mod: 6.5%; N370S GC: 1.4%; aGal spleen mod: 2.5%

How did C#CCOCCOCCOCCNc1nc(N2CCN(C(=O)CCCCCCCCCCNC(=O)[C@@H](CCSC)n3cc(CCO)nn3)CC2)nc(N2CCN(C(=O)CCCCCCCCCCNC(=O)[C@H](CCCN=C(N)N)n3cc(C[C@@H](C)CC)nn3)CC2)n1 do in these assays?
N370S GC: 7.94µM*

How did COc1ccc(N2C(=O)CC(Nc3ccc(C)cc3)C2=O)cc1 (centres undefined) do in these assays?
aGlu spleen mod: -4.3%; N370S GC: 15.1%; aGal spleen mod: 1.7%; GAA inh: 1.2%; GLA inh pH 4.5: -0.2; GAA glycogen mod: -18.3%

What do the screens show for `COc1ccc(C(=C2C(=O)Nc3ccccc32)c2ccc(OC)cc2)cc1`?
aGlu spleen mod: -0.3%; N370S GC: -1.2%; aGal spleen mod: -4.5%

What do the screens show for `CCOc1cc(CNc2ccc(N3CCOCC3)cc2)cc(Br)c1OCC`?
aGlu spleen mod: -3.1%; N370S GC: -7.3%; aGal spleen mod: -7.6%; GAA inh: -5.9%; GLA inh pH 4.5: -8.5; GAA glycogen mod: -2.2%

Results for Cc1nc(C#N)c(N/N=C/c2cccc(Cl)c2)o1 ?
aGlu spleen mod: 0.6%; N370S GC: 7.1%; aGal spleen mod: 11.1%; GAA inh: -9.0%; GLA inh pH 4.5: 2.3; GAA glycogen mod: 31.6µM*

Results for CN1/C(=C\C(=O)COC(=O)c2ccc(O)c(O)c2)C(C)(C)c2ccccc21 ?
aGlu spleen mod: -2.5%; N370S GC: -19.8%; aGal spleen mod: 9.2%; GAA inh: -0.2%; GLA inh pH 4.5: -0.8; GAA glycogen mod: 10µM*

What do the screens show for `C/C(=N\Nc1ccc(Cl)cc1)c1ccccn1`?
aGlu spleen mod: 0.9%; N370S GC: -2.1%; aGal spleen mod: 0.8%; GAA inh: 0.8%; GLA inh pH 4.5: -8.6; GAA glycogen mod: 7.08µM*

What do the screens show for `Brc1ccc(-c2nc3ncccn3c2NC2CCCCC2)o1`?
aGlu spleen mod: 5.3%; N370S GC: 9.7%; aGal spleen mod: 4.1%; GAA inh: -8.3%; GLA inh pH 4.5: 6.6; GAA glycogen mod: 25.1µM*

How did COc1cc(OC)c(NC(=O)Nc2sc3nc4n(c(=O)c3c2C)CCC(C)CC4)cc1Cl (centres undefined) do in these assays?
GAA glycogen mod: 5.1%[76.3 µM]

What do the screens show for `Cc1ccc(NC(=O)Nc2nnc(N3CCCC3)s2)c(C)c1`?
GAA glycogen mod: 9.7%[76.3 µM]

What do the screens show for `Nc1sc(-c2ccccc2)cc1C(=O)O`?
aGlu spleen mod: -1.2%; N370S GC: 3.7%; aGal spleen mod: -2.5%; GAA inh: 1.3%; GLA inh pH 4.5: 4.7; GAA glycogen mod: 24.9µM*

How did COC(=O)c1cc2oc(C)cc2n1CC(=O)Nc1ccc(OC)c(OC)c1 do in these assays?
GAA glycogen mod: -7.5%[76.3 µM]

How did CC(C)(C)C(=O)Nc1sc(-c2ccccc2)cc1C(=O)O do in these assays?
aGlu spleen mod: -2.3%; N370S GC: -0.1%; aGal spleen mod: -5.8%; GLA inh pH 4.5: 0.1; GAA glycogen mod: 5.2%

What do the screens show for `Oc1ccc(/C=N/NC(=S)NCC2CCCO2)cc1` (centres undefined)?
aGlu spleen mod: -11.1%; aGal spleen mod: -0.8%; GAA inh: -1.8%; GLA inh pH 4.5: -10.0; GAA glycogen mod: 31.6µM*

What do the screens show for `O=C(O)c1cc(NCc2c(F)cccc2Cl)ccc1N1CCOCC1`?
aGlu spleen mod: -6.6%; N370S GC: 24.0%; aGal spleen mod: -0.1%; GAA inh: 2.8%; GLA inh pH 4.5: 2.2; GAA glycogen mod: 7.08µM*

What do the screens show for `CCOc1ccc(Nc2oc(-c3ccco3)nc2C#N)cc1`?
aGlu spleen mod: -6.6%; N370S GC: -1.7%; aGal spleen mod: -2.9%; GAA inh: -2.5%; GLA inh pH 4.5: -4.1; GAA glycogen mod: 35.5µM*

How did CC(C)C[C@H](NC(=O)[C@H]1O[C@@H]1C(=O)O)C(=O)NCCCCN=C(N)N do in these assays?
aGlu spleen mod: -5.9%; N370S GC: -9.6%; aGal spleen mod: -4.5%

How did FC(F)(F)c1cc(NC(=S)NC23CC4CC(CC(C4)C2)C3)cc(C(F)(F)F)c1 do in these assays?
aGlu spleen mod: -0.2%; N370S GC: 10.9%; aGal spleen mod: 6.2%; GLA inh pH 4.5: 4.2

Results for CN(C)c1ccc(-c2ccc(C3C4C=CCCC4(C)C(=O)N3Cc3ccccc3)c(F)c2)cc1 (centres undefined) ?
aGlu spleen mod: -8.9%; N370S GC: -0.8%; aGal spleen mod: -1.0%

What do the screens show for `O=c1c(OC2OC(CO)C(O)C(O)C2O)c(-c2ccc(O)c(O)c2)oc2cc(O)cc(O)c12` (centres undefined)?
aGlu spleen mod: -1.2%; N370S GC: -12.7%; aGal spleen mod: -5.0%; GAA inh: -0.8%[15.4 µM]; GLA inh pH 4.5: -2.7; GAA glycogen mod: 12.6µM*

What do the screens show for `CC/C(=C\C(=O)c1ccncc1)Nc1ccc(O)cc1`?
aGlu spleen mod: -8.2%; N370S GC: 3.4%[2.35 µM]; aGal spleen mod: 8.8%; GAA inh: -8.0%; GLA inh pH 4.5: -13.9; GAA glycogen mod: 44.7µM*

Results for CC(=O)Nc1ccc(S(=O)(=O)Nc2nc3ccccc3nc2Nc2ccc(O)cc2)cc1 ?
aGlu spleen mod: 3.8%; N370S GC: -23.7%; aGal spleen mod: 6.1%; GLA inh pH 4.5: -6.2; GAA glycogen mod: 17.8µM*

How did Cc1ccccc1S(=O)(=O)NNC(=O)C(=O)NNc1ccccn1 do in these assays?
aGlu spleen mod: 3.8%; N370S GC: 4.0%; aGal spleen mod: -2.1%; GAA inh: -2.0%; GLA inh pH 4.5: -1.8; GAA glycogen mod: 3.55µM*

What do the screens show for `CCC[C@H](NC(=O)[C@H](Cc1ccc(O[S+](=O)([O-])O)cc1)NC(=O)OC(C)(C)C)C(=O)NCC(=O)N[C@@H](Cc1c[nH]c2ccccc12)C(=O)N[C@@H](CCC)C(=O)N[C@@H](CC(=O)OCCc1ccccc1)C(=O)O`?
aGlu spleen mod: 3.6%; N370S GC: 1.0%; aGal spleen mod: 9.4%

Results for COc1ccccc1OCCn1c(-c2ccc(Br)cc2)nc2ccccc2c1=O ?
GAA glycogen mod: 0.4%[76.3 µM]
